Cytotoxicity data for 100 compounds are collected here from PubChem BioAssay AID430 (Sanford-Burnham Center for Chemical Genomics, 2006).

The structures appear in SMILES notation. The campaign covered roughly 63,000 compounds. About 1,100 (1.7%) were called active. The sample as a whole holds a higher share of actives than the screen did. Measured potencies and affinities stand elsewhere. Values without a mark were called inactive. No stated cut-off is given here; in the data, active means cytotoxicity above about 50%; inactive means the rest.

The test can be described thus: cytotoxicity in HPDE-C7 cells, cell-based, fluorescence, HTS (AID 430).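 Further: cells exposed to compound for 48 hours before viability readout; 0% = vehicle and 100% = reference cytotoxic drug.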 The settings on record: HPDE-C7 pancreatic duct cells viability, at 10 µM, stronger effect = higher value.
On to `Cc1cc(C)nc(Nc2n[nH]c(-c3ccccc3Br)n2)n1`, for which the cytotoxicity is -1.8%.

On to `COc1ccccc1-n1cnc2cc(NCc3ccco3)ccc21`, for which the cytotoxicity is 63.6% (active). For `CC(C)CC(=O)Nc1cccc(-c2cn3ccsc3n2)c1` the value was 2.6%; for `CCOC(=O)c1oc2ccc(S(=O)(=O)N3CCC(C)CC3)cc2c1C`, 16.8%; for `O=C(O)C1CC(=O)N(c2ccc(F)c(F)c2)C1` (stereo not given), -4.7%.

For the compound `O=C(Nc1ccc(N2CCOCC2)cc1)c1ccc2nc(-c3ccco3)c(-c3ccco3)nc2c1`, the cytotoxicity is -9.4%.

On to `CCN1CCN(C(C(=O)NC2CCCC2)c2ccc(Cl)cc2)CC1` (stereo not given), for which the cytotoxicity was 9.1%. For `Nc1c(S(=O)(=O)c2cccc(Cl)c2)c2nc3ccccc3nc2n1/N=C/c1ccc(O)c(O)c1` the value was 117% (active). For `c1ccc(CN2CCN(c3ncccn3)CC2)nc1`, the cytotoxicity is 6%.

Regarding `Cn1c(=O)c(C(=O)NC2CCCCCCC2)c(O)c2ccccc21`, the cytotoxicity is 9.6%.

As to `Cn1c(CCCOc2ccc(Cl)cc2Cl)nnc1SCC(=O)Nc1nccs1`, the cytotoxicity was 1%. On to `CCc1cc2c3c(c(=O)oc2cc1OC)CCCC3`, for which the cytotoxicity is 0%. The value for `O=C(O)C1CC=CCC1C(=O)Nc1ccc(S(=O)(=O)N2CCCc3ccccc32)cc1` (stereo not given) was 30.6%; that for `N#CC1=C(N)Oc2cc(O)ccc2C1c1ccccc1` (stereo not given) was -11.3%. As for `CCC(c1nnnn1Cc1ccccc1)N(Cc1ccco1)Cc1cc2cc(OC)ccc2[nH]c1=O` (stereo not given), the cytotoxicity is 18%. The value for `Cc1nn(CCCNC(=O)C2CCCO2)cc1Br` (stereo not given) was -8.3%.

In the case of `CN(Cc1ccccc1)S(=O)(=O)c1ccc(C(=O)Nc2nnc(C3CC3)o2)cc1`, the cytotoxicity is 28.3%. The value for `Cc1ccc2c(C)nc(Nc3nc(CSc4nnnn4-c4ccccc4)cc(=O)[nH]3)nc2c1` was 51% (active); that for `COc1ccc(N2CCN(C(=O)c3cc4c(-c5cccc(OC)c5)nn(C)c4s3)CC2)cc1` was -2.7%; that for `CCCSc1nc(C)c(CC(=O)OCC)c(=O)[nH]1` was 4%. The value for `O=C(CN1C(=O)c2ccccc2S1(=O)=O)N1CCN(Cc2ccc3c(c2)OCO3)CC1` was -4.2%; that for `COc1ccc(OC)c(NC(=O)C2=C(C)Nc3ncnn3C2c2cccs2)c1` (stereo not given) was 4.9%; that for `O=C(c1ccc(COc2ccccc2Cl)o1)N1CCN(c2ccccc2)CC1` was -4.6%. Regarding `COc1cc(C2Nc3cccc4cccc(c34)N2)cc(OC)c1OC(C)=O`, the cytotoxicity was 72.1% (active). In the case of `O=C(O)c1ccc2c3c(ncnc13)-c1ccccc1C2=O`, the cytotoxicity was 75.6% (active). The value for `N#CCCCSc1nnc(-c2ccc(Cl)cc2)n1-c1ccccc1` was -20.2%; that for `CCC(C)n1ncn(-c2ccc(N3CCN(c4ccc(OCC5COC(Cn6cncn6)(c6ccc(Cl)cc6Cl)O5)cc4)CC3)cc2)c1=O` (stereo not given) was 65.7% (active). In the case of `COc1cc(-c2nnc3n2N=C(c2ccccc2)CS3)cc(OC)c1OC`, the cytotoxicity is 57.4% (active). For `CCN(CC)CCNC(=O)c1c(C)oc2cc(Br)c(OC)cc12` the value was 1.8%; for `CCCCCSc1nc2c(cnn2-c2ccccc2)c(=O)[nH]1`, 57.7% (active); for `CCOC(=O)CSC1=C(C#N)C(c2ccc3c(c2)OCO3)CC(=O)N1` (stereo not given), 43.8%. For `CC(C)(C)c1ccccc1NC(=O)c1ccco1` the value was 15%; for `O=C(Nn1cnnc1)c1cc(-c2ccccn2)nc2ccccc12`, 2.7%; for `CCNC(=O)C1CC(=O)N(Cc2ccc3c(c2)OCO3)C(=Nc2ccc(OCC)cc2)S1` (stereo not given), -4.1%. The value for `CSCC[C@@H](Nc1nc(-c2ccccc2)nc2c1oc1ccccc12)C(=O)O` was 7.2%; that for `Cc1ccc(-c2cc(-c3ccccc3Cl)c(C#N)c(N)n2)o1` was 11.3%; that for `C=CCNc1nc(NCc2ccccc2)c(C#N)c2c1CN(C)CC2` was 14.5%.

Take `CCSc1nnc(NC(=O)c2cc3c(s2)CCCC3)s1`: the cytotoxicity is 7.4%.

On to `CCOC(=O)N1CCN(c2ncnc3c2[nH]c2ccc(OC)cc23)CC1`, for which the cytotoxicity was -5%. For `CCOC(=O)c1cccc(S(=O)(=O)N(CCO)Cc2cc3cc(OC)c(OC)cc3[nH]c2=O)c1` the value was -19.4%; for `CCCCNc1ncnc2c1cnn2-c1ccccc1`, 65% (active). For `CCCCNc1ncnc2c1cnn2-c1ccc(Cl)cc1` the value was 72.3% (active); for `CCOc1ccc(OCC)c(NC(=O)CCn2cccc2)c1`, 7.1%; for `COc1ccc(-c2cc3ccccc3n2CC(O)CN2CCN(CCO)CC2)cc1` (stereo not given), 52.6% (active). For `O=C(CCCCn1c(=S)[nH]c2ccsc2c1=O)NCc1ccco1` the value was -3%; for `Cc1cccc(NC(=O)c2cc3c(n(-c4ccccc4)c2=O)CCCC3=O)n1`, 9.4%.

Take `COc1ccccc1Oc1ccc(S(=O)(=O)Nc2cccnc2)cc1`: the cytotoxicity was 51.5% (active). The value for `O=C(CSc1nnnn1C1CCCCC1)NCc1ccc2c(c1)OCO2` was 3.2%. The value for `COc1cccc(Oc2nnnn2-c2ccccc2)c1` was -23%; that for `COc1ccc(N2CCN(C(=O)CCNS(=O)(=O)c3ccc(Br)s3)CC2)cc1` was -17.4%; that for `COc1cccc(OCc2nc3ncc(Br)cc3[nH]2)c1` was 61.9% (active). Turning to `CCOC(=O)N1CCC2(CC1)C(C(=O)C13CC4CC(CC(C4)C1)C3)C2(C#N)C#N` (stereo not given), the cytotoxicity was -15.7%. In the case of `Cc1ccc2cccc(S(=O)(=O)N3CCN(c4cccc(Cl)c4)CC3)c2n1`, the cytotoxicity is 7%. For `CC(=O)Oc1ccc2cc(-c3nc4ccccc4n3C)c(=O)oc2c1` the value was 4.2%; for `CCOC(=O)COc1cccc2c(=O)n(CC(=O)NCc3ccc4c(c3)OCO4)ccc12`, 60.6% (active); for `CCC(C)(C)NC(=O)C(c1ccccc1F)N(Cc1ccco1)C(=O)Cn1nnc2ccccc21` (stereo not given), 2.4%. Regarding `COc1cc(OC)cc(C(=O)Nc2ccccc2N2CCOCC2)c1`, the cytotoxicity is -3.9%. Regarding `COc1ccc(N2CCN(Cc3nc(N)nc(Nc4ccc(C)c(Cl)c4)n3)CC2)cc1`, the cytotoxicity was 7.9%. With `COc1ccc(CNC(=O)CSc2nnc(C)s2)cc1`, the cytotoxicity is -6.3%. In the case of `CC1CN(c2nc3ccccc3nc2C(C#N)C(=O)NC2CCCCC2)CC(C)O1` (stereo not given), the cytotoxicity is -15.5%.

In the case of `CCOC(=O)C1CCN(Cc2ccc(OC)c(C)c2OC)CC1`, the cytotoxicity is 2.2%. Consider `COc1cc(C(=S)N2CCCC2)cc(Cl)c1O`, for which the cytotoxicity was -4%.

In the case of `Cc1cc(NCCN2CCOCC2)n2ncc(-c3ccc(Cl)cc3)c2n1`, the cytotoxicity is 9.8%. The value for `CCOC(=O)N1CCN(C(=O)CSc2nnc(-c3ccc(C(C)(C)C)cc3)o2)CC1` was 2.6%; that for `CCOC(=O)c1c(C2COc3ccccc3O2)csc1N` (stereo not given) was -2.8%; that for `Cc1ccc(Cc2c(C)nc3nc(SCC(=O)NCc4ccco4)nn3c2C)cc1` was 61.8% (active). Regarding `CCOC(=O)c1c(C2CCN(C(=O)OCC)CC2)nc2ccccn12`, the cytotoxicity is 0%. Take `CCOC(=O)CC12CN3CN(C1)CC(CC(=O)OCC)(C3)C2=O`: the cytotoxicity is -0.6%.

Take `N#Cc1nc(-c2ccc(OCc3ccccc3)cc2)oc1NCc1cccnc1`: the cytotoxicity is 0.6%.

As for `CCOc1ccccc1C(=O)N1CCN(c2cccc(Cl)c2)CC1`, the cytotoxicity is 62.2% (active). For `Cc1cc(C)c2[nH]c(=O)c(CN(Cc3ccc4c(c3)OCO4)Cc3nnnn3C3CCCC3)cc2c1` the value was 14.9%; for `Cc1cc(NC(=O)Cn2cc(C(F)(F)F)cc(Cl)c2=O)no1`, 4.3%; for `O=C(NCC(=O)N(c1ccc2c(c1)OCO2)C(C(=O)NC1CCCC1)c1ccncc1)c1ccco1` (stereo not given), -5.8%. Consider `CC(C)n1nc(C(=O)Nc2nc3ccc(S(C)(=O)=O)cc3s2)c2ccccc2c1=O`, for which the cytotoxicity is 54.4% (active). The value for `Cc1sc(NC(=O)CSc2nnc(COc3ccccc3)n2C)c(C#N)c1C` was 4.2%; that for `COC(=O)CNC(=O)C(Cc1c[nH]c2ccccc12)NC(=O)OC(C)(C)C` (stereo not given) was -5%; that for `CSc1cccc(NC(=O)CN(C2CCCCC2)S(C)(=O)=O)c1` was -17.9%. For `O=C(Nc1nc(-c2cccnc2)cs1)c1ccc(S(=O)(=O)N2CCOCC2)cc1`, the cytotoxicity is -18.5%. The value for `CC(C)CC(OC(=O)c1ccco1)C(=O)NC1CCCCC1` (stereo not given) was -5.1%. For `O=C(Nc1c(F)cc(F)cc1Br)c1ccco1` the value was 0.6%; for `O=c1cc(-c2ccccc2)c2ccccc2[nH]1`, -20.9%. The value for `Cc1cccc(Cc2c(C)nc3nc(SCC(=O)NCc4ccco4)nn3c2C)c1` was 45.8%; that for `Cc1cccc(-c2nnc(NC(=O)c3ccc(Cl)cc3)o2)c1` was 79.5% (active).

`COc1ccc(-c2nc(C(N)=O)c3[nH]c(=O)n(-c4ccccc4OC)c3n2)c(OC)c1`: the cytotoxicity was -6.2%. The value for `CCN1C(=O)c2cccc3c(NC(=O)c4ccc5c(c4)OCCO5)ccc1c23` was 84.7% (active).

In the case of `CCc1ccc(-c2nc(CN3CCC(C(=O)N4CCN(c5ccccn5)CC4)CC3)c(C)o2)cc1`, the cytotoxicity is 26.2%.

As for `CCn1ncc(C2=NOC(C(=O)Nc3c(C)nn(Cc4ccc(F)cc4)c3C)C2)c1C` (stereo not given), the cytotoxicity is 25.1%.

Take `CCN(CC)C(c1ccc(C)cc1)c1nnnn1C1CCCCC1` (stereo not given): the cytotoxicity was -25.4%.

With `O=C1Nc2ccccc2C12OCCCCO2`, the cytotoxicity is -24.6%. The value for `O=C(O)C1C(c2ccccc2)C(C(=O)OCCCO)C1c1ccccc1` (stereo not given) was 4.7%. With `CCc1cc(=O)oc2cc(OC(C)C(=O)O)c(Cl)cc12` (stereo not given), the cytotoxicity was 1.5%.

As to `CCN(CC)CCOc1nc(C)nc2c1oc1ccccc12`, the cytotoxicity was -0.5%. For `CCCCC(CC)C(=O)Nc1ccccc1C(=O)NC(C)C` (stereo not given) the value was 6.3%; for `CCOc1ccccc1NC(=O)Cn1nnc(C(=O)Nc2ccc(C)cc2)c1N`, -0.5%; for `CC(Sc1nnc(Cn2c(=O)sc3ccccc32)n1C)c1ccccc1` (stereo not given), -13.8%.

With `COc1ccc(S(=O)(=O)Cc2ccc(C(=O)N3CCN(c4ccccc4F)CC3)o2)cc1`, the cytotoxicity was -21.7%. The value for `Cc1c(N=Cc2cc3c(cc2Cl)OCO3)c(=O)n(-c2ccccc2)n1C` was -3.1%. `CCc1nc2sc3c(c2c(=O)n1N)CCC3`: the cytotoxicity is 1.2%. For `CCc1nc(N2CCCC2)c(C#N)c2c1CCCC2` the value was -1.4%.

In the case of `Cc1sc2ncnc(SCc3ccco3)c2c1C`, the cytotoxicity is -13.2%.
